Screening results deposited in PubChem BioAssay by National Center for Advancing Translational Sciences (NCATS).
A selection: hits, their analogues and other compounds. The true share with any hit is near 1%.
gsp antag – qHTS for Antagonists of gsp, the Etiologic Mutation Responsible for Fibrous Dysplasia/McCune-Albright Syndrome: qHTS; gsp-mutant cells, cAMP HTRF, 30 min; Potency, µM (top dose mostly 76.9 µM), for inactives: at the top dose activity change, negative = inhibition, actives largely listed as inhibitors; 340,000 tested, 0.4% active; calls by dose curve; cell line not stated here;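 also: intracellular cAMP measured with PDE inhibitor Ro 20-1724 present during compound exposure; potency is read from the fitted curve at half-maximal effect; % is scaled to controls: 0 for no effect and ±100 for the full control effect; nearly all actives have a fitted effect of over 65% in size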
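HTRF cAMP read-out (cAMP-d2 plus anti-cAMP antibody-K in lysis buffer, 30 min RT). Before lysis, cells are exposed to compounds with […] for 30 min at 37C in DPBS containing Ca/Mg, BSA and Tween 20.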
RXFP1 agonist – qHTS Assay for Agonists of the Relaxin Receptor RXFP1; HEK293T-RXFP1 cAMP TR-FRET, 30 min; response scale: percent of porcine relaxin response, buffer zero; Potency, µM (top dose mostly 57.5 µM), without a hit: at the highest dose activation, actives largely listed as activators; AID 2676, 2010; 370,000 tested, 0.3% active; also: potency is read from the fitted curve at half-maximal effect; % is scaled to controls: 0 for no effect and ±100 for the full control effect; nearly all actives have a fitted effect of over 60% in size
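HEK293T cells stably expressing RXFP1 were pretreated with the PDE4 inhibitor Ro 20174, exposed to compounds for 30 min at 37C, lysed, and cAMP was read by TR-FRET. Data normalized to buffer (basal) and 29 nM porcine relaxin (100%).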
PTHR1 agonist – qHTS for PTHR1 Agonists: Primary Screen. 410,000 tested, 0.075% active. HEK293 GP2 PTHR1 cells, GloSensor cAMP luminescence, 1 h. AID 743266, 2014. Potency, µM (highest dose often 115 µM), for the others: at the highest dose activation, most hits filed as activators. Parathyroid hormone/parathyroid hormone-related peptide receptor (Homo sapiens), Q03431; also: potency is read from the fitted curve at half-maximal effect; nearly all actives have a fitted effect of over 55% in size
Target sequence (Q03431 whole entry, looked up): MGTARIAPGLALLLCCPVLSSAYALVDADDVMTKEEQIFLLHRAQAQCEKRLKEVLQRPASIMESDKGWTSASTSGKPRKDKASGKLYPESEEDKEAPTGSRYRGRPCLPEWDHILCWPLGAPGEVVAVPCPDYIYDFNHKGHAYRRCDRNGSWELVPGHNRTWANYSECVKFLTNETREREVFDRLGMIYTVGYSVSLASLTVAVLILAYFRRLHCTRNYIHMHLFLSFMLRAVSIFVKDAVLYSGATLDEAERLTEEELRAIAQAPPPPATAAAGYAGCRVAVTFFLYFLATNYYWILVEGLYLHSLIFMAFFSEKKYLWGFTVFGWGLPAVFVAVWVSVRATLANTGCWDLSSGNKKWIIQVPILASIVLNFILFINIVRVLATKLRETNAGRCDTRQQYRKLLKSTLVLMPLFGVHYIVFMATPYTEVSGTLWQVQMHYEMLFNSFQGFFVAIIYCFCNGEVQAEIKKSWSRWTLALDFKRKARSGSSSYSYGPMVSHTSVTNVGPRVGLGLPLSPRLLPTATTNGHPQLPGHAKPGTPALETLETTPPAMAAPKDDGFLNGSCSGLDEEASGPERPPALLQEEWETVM
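HEK-293-derived GP2 cells expressing PTHR1 and a GloSensor cAMP reporter, 3,000/well, plated overnight, given luciferin plus IBMX (each 0.5 mM as added) for 1 h at 37 °C, then compound for 1 h at 37 °C. Luminescence was read after 15 min at room temperature.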
RXFP1 antag – qHTS Assay for Antagonists of the Relaxin Receptor RXFP1. Relaxin receptor 1 (Homo sapiens), Q9HBX9. HEK293-RXFP1, relaxin-stimulated cAMP HTRF, 30 min; hits give low values. activity change, negative = inhibition, % at 57.5 µM. 350,000 tested, 0.59% active;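 active = activity change of -60% or lower, but not beyond a set lower limit; inconclusive = change between -60% and -40%, or beyond the set limit; inactive = change above -40%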; also: % is scaled to controls: 0 for no effect and ±100 for the full control effect
gsp ag – qHTS for Agonist of gsp, the Etiologic Mutation Responsible for Fibrous Dysplasia/McCune-Albright Syndrome: qHTS. AID 624287, 2012. gsp mutant cells, cAMP HTRF, 30 min. 340,000 tested, 0.13% active. Potency, µM (highest dose often 76.9 µM), for the others: at the top dose activation (cAMP increase), most hits filed as activators; active = well fitted activation curve with a large enough effect; inconclusive = small, poorly fitted or top-dose-only effect, or another doubt; inactive = no such curve, though single readings can be large or run the other way; cell line not stated here;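 also: phosphodiesterase inhibitor Ro 20-1724 added with compounds to block cAMP breakdown; potency is read from the fitted curve at half-maximal effect; nearly all actives have a fitted effect of over 60% in size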
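Cells in DMEM/10% FBS with G418 were pretreated with compounds in DMSO plus […] (300 uM stock) for 30 min at 37C. cAMP was measured by HTRF (cAMP-d2 plus anti-cAMP antibody-K) after 30 min at room temperature.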
Active calls of the source: *; i = inactive; ? = inconclusive; / = no result shown; [ ] = dose if it differs, or a comment. Unless noted, calls follow the shape of the dose curve; as a rule, active = well fitted curve in the direction sought with a large enough effect; inconclusive = small, poorly fitted or top-dose-only effect, or another doubt; inactive = no such curve, though single readings can be large; an effect the other way counts as inactive or inconclusive.

SMILES | gsp antag | RXFP1 agonist | PTHR1 agonist | RXFP1 antag | gsp ag
O=C(CSc1nnc(-c2ccncc2)n1Cc1ccco1)Nc1nc(-c2ccccc2)cs1 | 35µM* | 1% | -33% | -16 | -7%
Cc1nc(-c2ccc(Cl)cc2)sc1CCNC(=O)C(=O)Nc1ccc2c(c1)OCO2 | / | 4% | -96% | -10 | /
CCCC1(c2ccccc2)NC(=O)N(CC(=O)Nc2sc(-c3ccccc3)cc2C(=O)OCC)C1=O (centres undefined) | 19% | 28µM* | i | -7 | -93%
CCOc1ccccc1NC(=O)C1CCN(S(=O)(=O)c2ccc3c(c2)CCCN3C(C)=O)CC1 | / | 4% | -1% | -16 | /
Cc1ccc(NC(=O)CN2C(=O)S/C(=C/c3ccc(O)c([N+](=O)[O-])c3)C2=O)cc1C | ? | 0% | -11% | -63* | 16%[15.4 µM]
C(=N\Nc1nc(-c2ccccc2)cs1)/c1ccco1 | -5% | -2% | -39% | -15 | -63%
CCOCCn1c(C2CCN(CCc3ccc(C(C)(C)C(=O)O)cc3)CC2)nc2ccccc21 | / | / | / | -2 | /
O=C(C1CCN(S(=O)(=O)c2cccc3nonc23)CC1)N1CCN(c2ccccc2)CC1 | / | -1% | -14% | / | /
NC(=O)c1ccsc1NC(=O)CN1CCN(S(=O)(=O)c2ccccc2C(F)(F)F)CC1 | 50µM* | / | -41% | ? | 15%
COc1ccc(C(CCNCc2ccc(N(C)C)cc2)c2ccccc2)cc1 (centres undefined) | 1% | 1% | -9% | -37 | -28%
Cc1ccc(C(=O)Nc2cccc(C(F)(F)F)c2)cc1NC(=O)c1csc(-c2ccncc2)n1 | -20% | 4% | -29% | 10 | 13%
O=C1C2CC=CCC2C(=O)N1c1ccc(NCCc2ccc(Cl)cc2)c([N+](=O)[O-])c1 (centres undefined) | 6% | 3% | i | 11 | 12%
Cc1ccc(-n2nnc3c(=O)oc4ccccc4c32)cc1 | ? | -2% | -6%[57.5 µM] | -89* | -17%
CNC(=O)c1cnn(-c2nc(N)c3ncn([C@@H]4O[C@H](CO)[C@@H](O)[C@H]4O)c3n2)c1 | / | / | / | 7 | /
CCOC(=O)N1CCN(C(=O)CCCCCn2c(=S)[nH]c3ccsc3c2=O)CC1 | -62% | 19% | -4% | -30 | 9%[15.4 µM]
O=C(Nc1nnc(C2CC2)s1)C1COc2ccccc2O1 (centres undefined) | / | 2% | -30% | 0 | 3%[15.4 µM]
CCN(CC)S(=O)(=O)c1cccc(C(=O)Nc2cc(C)on2)c1 | 50µM* | 0% | i | 2 | 16%
COC(=O)c1ccccc1-c1ccc(/C=N/Nc2nc(N3CCCC3)nc(N3CCCC3)n2)o1 | 25µM* | 10% | -21% | ? | 0%[15.4 µM]
CC(=O)c1ccc(N2CCN(C(=O)c3n[nH]c4ccccc34)CC2)cc1 | 11µM* | 2% | -39% | -7 | -8%[15.4 µM]
COc1ccc2sc(N(Cc3cccnc3)C(=O)C3COc4ccccc4O3)nc2c1 (centres undefined) | / | 0% | -3% | -23 | /
CCN(CC)CCCN(C(=O)c1ccco1)c1nc(-c2ccc(C)cc2)cs1 | 11% | 0% | ? | -14 | 24%
O=C(O)c1ccc(Cn2cc(/C=C\[N+](=O)[O-])c3ccccc32)o1 | 0% | 0% | i | 12 | 9%
Cc1cccc(NC(=O)CN2C(=O)S/C(=C\c3ccc(O)c([N+](=O)[O-])c3)C2=O)c1 | ? | 0% | -13% | 4 | 4%
CCN(CC)S(=O)(=O)c1cccc(C(=O)Nc2nnc(C)s2)c1 | -15% | 18% | i | 6 | 21%[15.4 µM]
CCOC(=O)C1=C(C)N=c2s/c(=C/c3ccc(OCC(=O)O)cc3)c(=O)n2C1c1ccc(F)cc1 (centres undefined) | 22µM* | -1% | -25% | -9 | 41%
SMILES | gsp antag | RXFP1 agonist | PTHR1 agonist | RXFP1 antag | gsp ag
Cc1ccccc1N1CCN(CCc2nnc3n2CCCC3)CC1 | / | / | / | 5 | /
O=C(CCc1nc2ccccc2c(=O)[nH]1)N1CCN(C/C=C/c2ccccc2)CC1 | 22µM* | 3% | -19% | -18 | 3%
CCc1ccccc1NC(=O)Cn1nc(C)c2nn(-c3ccc(Cl)cc3)c(C)c2c1=O | / | 21% | -74% | -7 | /
Cc1nc(C2CCCCC2)c(-c2ccc(S(N)(=O)=O)c(F)c2)o1 | / | / | / | -17 | /
O=S(=O)(/N=S1/CC=CCN1S(=O)(=O)c1ccccc1)c1ccccc1 (centres undefined) | -11% | -1% | -33%[57.5 µM] | -72* | -1%
CCc1ccccc1NS(=O)(=O)c1ccc(OC)c2ncccc12 | 28µM* | 1% | -57% | ? | 0%
O=C(NC1CCC(O)CC1)c1ccc(-c2ccc(Cl)cc2)o1 (centres undefined) | 0% | 0% | -16% | -7 | 19%[15.4 µM]
CCc1ccc2ncc3c(-c4ccc(F)cc4)nn(CC(=O)NC4CCCCC4)c3c2c1 | / | 1% | i | 1 | /
O=S(=O)(c1ccccc1)N1CCN(S(=O)(=O)c2ccccc2)C1 | 3% | 0% | -5% | -6 | 29%
Cc1ccc2ccc(Cl)cc2n1 | / | / | / | 10 | /
CC1CCN(S(=O)(=O)c2ccc3c(ccn3CC(=O)NCc3ccccc3F)c2)CC1 | / | 3% | -10% | -8 | /
CCOc1ccccc1N1CC(c2nc3ccccc3n2CCOc2ccccc2OC)CC1=O (centres undefined) | / | -1% | -1% | -1 | /
CCOc1ccc(N=C(C)C2=C(O)c3ccccc3C2=O)cc1 | -12% | 21% | -21% | -63* | 15%
C(=N\Nc1nc(Nc2ccccc2)nc(Nc2ccccc2)n1)/c1ccncc1 | 6% | -1% | -8% | -61* | 28%
COc1ccc(Cl)cc1C(=O)Nc1ccc(NC(C)=O)cc1 | 35µM* | 1% | i | 0 | -14%
COc1ccc(NC(=O)Cn2c(=O)n(-c3ccc(OC)cc3)c(=O)c3ccc(C(=O)NCc4ccc(C)cc4)cc32)cc1 | / | 13% | i | / | /
O=C(CSc1ncnc2ccccc12)Nc1cc(S(=O)(=O)N2CCCCC2)ccc1Cl | 25% | 16µM* | -16% | 1 | 3.2µM*
CCOC(=O)c1c(NC(=O)CSc2n[nH]c(-c3ccco3)n2)sc(C)c1C | 12% | -1% | -1% | -75* | 0%
CCn1c(SCC(=O)c2[nH]c(C)c(C(C)=O)c2C)nnc1-c1ccncc1 | -10% | 1% | 21%[57.5 µM] | -19 | -4%
O=C(NNc1cc(Br)c(O)c(Br)c1)c1ccccc1 | 0% | 0% | -89% | -96* | 5%[15.4 µM]
Nc1ccc(C(=O)N2CC3CC(CN(Cc4ccccc4)C3)C2)cc1 | / | / | / | 7 | /
